# Compound activity as filed in PubChem.
# Hits are enriched below; roughly 19% of the tested compounds scored in any of these assays.
# MCF10A rereplic = inducers of DNA re-replication in MCF 10A breast cells; Potency, µM (top dose mostly 46.1 µM), for inactives: at the top dose activity, positive = re-replication, hits mostly activators; AID 624296; hit rate 2.9% among 350,000; MCF 10A DNA re-replication, Hoechst nuclear intensity, 48 h; note: potency is the fitted concentration of half-maximal effect; % of control where 0% means no effect; nearly all actives have a fitted effect of over 50% in size
# DT40 TDP1 no CPT = qHTS for Inhibitors of human tyrosyl-DNA phosphodiesterase 1 (TDP1): qHTS in cells in absence of CPT; DT40 Tdp1-/- hTDP1 cells, no CPT, ATP luminescence, 48 h; Potency, µM (top dose mostly 46.2 µM), for the others: at the top dose activity change, negative = growth inhibition, usual class: inhibitors; hit rate 15% among 420,000; note: potency is the fitted concentration of half-maximal effect; % is set by controls: 0 for no effect and ±100 for the full control effect; nearly all actives have a fitted effect of over 55% in size
#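 Stably hTDP1-transfected Tdp1-null chicken DT40 cells were treated with library compounds minus camptothecin and grown for at least 48 hr at 37 °C, after which cellular ATP was quantified by luminescence.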
# DT40 TDP1 CPT = DT40-hTDP1 cell growth loss with CPT; AID 686979; chicken DT40 Tdp1-/-;hTDP1 cells + 20 nM CPT, ATP luminescence, 48 h; Potency, µM (top dose mostly 46.2 µM), for inactives: at the highest dose activity change, negative = growth inhibition, actives largely listed as inhibitors; hit rate 12% among 420,000; note: potency is the fitted concentration of half-maximal effect; % is set by controls: 0 for no effect and ±100 for the full control effect; nearly all actives have a fitted effect of over 55% in size
#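 Chicken DT40 Tdp1-/- cells stably complemented with human TDP1 were seeded at 400 cells/well in medium containing 20 nM camptothecin, exposed to pin-transferred compounds, and grown at 37 °C for at least 48 hr. Viability was read as ATP luminescence.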
# IL-1B inflam inh = inflammasome signaling inhibition, IL-1 beta readout; THP-1 LPS/ATP IL-1B secretion, AlphaLISA, 16 h; active compounds read low; activity change, % at 57.5 µM; hit rate 4.7% among 360,000; in the data active = activity change below about -50%; inconclusive = mostly about -30% to -49%; note: % is set by controls: 0 for no effect and ±100 for the full control effect
#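 Secreted IL-1B measured by AlphaLISA bead assay after 16 h compound exposure of THP-1 cells; compounds (final up to 57.5 uM) added 1 h before LPS (250 ng/mL) and ATP (1.25 mM) stimulation; lower signal means less secretion.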
# BCR signal inh = blocks chronic active B-cell receptor signaling | ABC-DLBCL IkBa-CBG/CBR reporter, luminescence ratio, 4 h | Potency, µM (doses to about 46.1 µM), without a hit: at the top dose activity change, negative = inhibition, hits mostly inhibitors | hit rate 0.05% among 340,000; active = well fitted inhibition curve with a large enough effect in the signal ratio, with a control signal flat, not every such curve was filed as active; inconclusive = small, poorly fitted or top-dose-only effect, or effect the other way, or a change in a side signal; the % refers to the signal ratio;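 note: potency is the fitted concentration of half-maximal effect; plate controls were basal doxycycline-induced cells for no effect and cells given 10 µM MG132 for full effect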
#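 TMD8 human ABC-DLBCL cells with doxycycline-inducible IκBα–green luciferase fusion and unfused red luciferase, in 0.5% FBS medium; compounds up to 46 uM, 4 h at 37C. Green/red luminescence ratio, filter-overlap corrected, fitted to concentration-response curves.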
# SW480 rereplic = DNA re-replication induction in SW480 cells; hit rate 1.8% among 340,000; AID 624297; SW480 DNA re-replication, Hoechst DNA content imaging, 48 h; Potency, µM (top dose mostly 46.1 µM), for inactives: top-dose re-replication activation, hits mostly activators; note: potency is the fitted concentration of half-maximal effect; % of control where 0% means no effect; nearly all actives have a fitted effect of over 55% in size
#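 Image-based DNA-content assay: after two days of treatment, nuclei were labelled with the DNA dye Hoechst and imaged, and hits were compounds raising the count of nuclei showing high fluorescence intensity.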
# * hit, by the source's call; i = inactive; u = inconclusive; x = no result shown; [ ] = another dose, or the depositor's remark. Unless noted, calls come from the whole dose curve; as a rule, active = well fitted curve in the direction sought with a large enough effect; inconclusive = small, poorly fitted or top-dose-only effect, or another doubt; inactive = no such curve, though single readings can be large; an effect the other way counts as inactive or inconclusive.
SMILES,MCF10A rereplic,DT40 TDP1 no CPT,DT40 TDP1 CPT,IL-1B inflam inh,BCR signal inh,SW480 rereplic
CC(C)(C)c1nc(N2CCN(C(=O)c3ccco3)CC2)c2nnn(Cc3ccccc3)c2n1,8.2µM*,21µM*,u,-52*,11%,u
CCN(CC)S(=O)(=O)c1ccc(N2CCCC2)c(NC(=O)c2ccc(N3CCCC3=O)cc2)c1,2%,u,-16%,-12,2%,-4%
CCOCCCNC(=O)c1ccc(/C=C2\Oc3ccccc3N(C)C2=O)cc1,-4%,-21%,u,-13,-2%,-7%
CCOc1ccc(C(=O)NCC(=O)OCC(=O)Nc2ccc(C)c(S(=O)(=O)N(C)C)c2)cc1,0%,-1%,-13%,-8,-7%,1%
CCOC(=O)c1cc(-c2ccc(OC)cc2)n(CCC(=O)Nc2ccccc2OC)c1C,x,21µM*,15µM*,x,12%,x
COc1cccc(CN2CCOc3ccc(CN4C[C@@H](C)O[C@@H](C)C4)cc3C2)c1OC,x,-8%,-1%,x,x,x
CCN(c1ccccc1)S(=O)(=O)c1ccc(N2CCN(c3ccc(O)cc3)CC2)nc1,18µM*,15µM*,u,u,u,u
CC(C)n1c2ccccc2c2nc3ccccc3nc21,23µM*,u,u,-7,11%,u
CCc1nc2ccc(C(=O)NC3CCN(Cc4ccccc4)CC3)cn2c1N(C)Cc1cccs1,x,16µM*,u,-52*,x,x
C=CCS/C(=N\n1cnc2ccccc2c1=O)N(CC)CC,3%,18µM*,u,34,u,-7%
Cn1cc([N+](=O)[O-])c(C(=O)Nc2ccc(C3CCCCC3)cc2)n1,u,-18%,u,x,8%,u
Cn1c(=O)[nH]c(=O)c2c1nc(CN1CCN(c3cccc(Cl)c3)CC1)n2CCCc1ccccc1,-3%,u,u,-13,1%,-2%
CCCCC1CCC(c2ccc(C(N)=O)cc2)CC1 (configuration not stated),-6%,2%,-1%,0,-1%,-7%
COc1cc(NC(=O)c2cc(Br)cc(C)c2OC)ccc1NC(=O)C(C)C,4%,23µM*,u,-18,4%,4%
CCn1c(SCC(=O)N2CCCc3ccccc32)nc2cccnc21,u,18µM*,u,-4,20%,1%[9.22 µM]
CC(=O)N1CCc2cc(S(=O)(=O)CCC(=O)N3CCN(c4cccc(C)c4C)CC3)ccc21,x,15µM*,16µM*,x,x,x
Cc1cc(C(=O)Cn2nc(C(=O)O)c3ccccc3c2=O)c(C)n1-c1cccc(C(F)(F)F)c1,3%,-13%,-15%,18,-2%,-7%
Cc1ccc(C(=O)Nc2cccc3ccccc23)o1,u,u,u,-5,x,5.2µM*
Cc1ccc(S(=O)(=O)N2CCN(C(=O)CC(C)n3cncn3)CC2)cc1C (configuration not stated),-13%,-17%,2%,4,u,3%
Cc1cc(Br)ccc1NC(=O)CN(C)C(=O)CSCc1ccccc1,6%,-21%,-13%,-52*,-12%,-1%
COc1ccc(CCNC(=O)c2ccc([N+](=O)[O-])cc2)cc1,13%,u,23µM*,7,u,1%
CC(C)(C)C1CCSC2=NCCC[C@]2(c2ccccc2)C1 (some centres not stated),x,18µM*,u,-1,x,x
C=CCn1cnc2c(c1=O)c1nc3ccccc3nc1n2/N=C/c1cccc(OC)c1,12%,-6%,0%,-6,1%,-8%
CCOC(=O)/C(C#N)=C1\CCCN1CC(N)=S,-3%,-3%,-4%,15,1%,2%
O=C1CN(C(=O)c2cc([N+](=O)[O-])ccc2Cl)C(c2ccc(F)cc2)c2cc(F)ccc2N1 (configuration not stated),5%,15µM*,u,0,1%,-3%
SMILES,MCF10A rereplic,DT40 TDP1 no CPT,DT40 TDP1 CPT,IL-1B inflam inh,BCR signal inh,SW480 rereplic
Oc1ccc(N=Nc2ccccc2C(F)(F)F)c2cccnc12,-2%,1µM*,0.82µM*,16,u,u
O=C(NC1CC1)c1ccc2nc(-c3ccco3)c(-c3ccco3)nc2c1,x,13µM*,u,x,x,x
CCCc1cc(=O)oc2c(C)c3c(cc12)CN(CCc1ccc(Cl)cc1)CO3,x,15µM*,6.5µM*,x,x,x
Cc1cc(O)c(C(C[N+](=O)[O-])c2ccc(Cl)cc2)c(=O)o1 (configuration not stated),-7%,-39%,u,-3,u,12%
Cc1nc(-c2ccccc2)sc1C(=O)Nc1ccccc1F,2%,-21%,-1%,-14,u,-5%
Cc1ccc(CNC(=O)c2nn(C)c3c2CS(=O)(=O)c2ccccc2-3)cc1,0%,u,16µM*,-53*,1%,-6%
C[C@H](NC(=O)N1CCn2c1nc1ccccc12)C(=O)NCc1ccccc1,-2%,18%,-6%,0,-10%,-2%
O=C(C[C@H]1C/C=C\C[C@H](NC(=O)OCC2c3ccccc3-c3ccccc32)C(=O)OC[C@H]2CCCN2C1=O)NCCO,-2%,16µM*,12µM*,31,-3%,-8%
O=C(O)C#CC(=O)O,x,-2%,0%,x,x,x
CCN(CC)c1ccc(S(=O)(=O)N2CCOCC2)cc1NC(=O)COC(=O)C1=COCCO1,1%,u,u,-4,x,u
COc1ccc(S(=O)(=O)N2CCN(c3nc(-c4cccs4)nc4ccccc34)CC2)cc1OC,x,u,-23%,x,x,x
COCCCN1C(=O)C(CC(=O)NC2CCCC2)CC(C(=O)N2CCOCC2)=C1C (configuration not stated),x,u,26%,18,x,x
COc1cc(NC(=O)Cn2c(=O)n(CC3CCC(C(=O)NCCc4ccccc4)CC3)c(=O)c3ccccc32)cc(OC)c1 (configuration not stated),x,u,12µM*,x,x,x
COc1ccccc1NC(=O)Cn1c(=O)n(CC2CCC(C(=O)NCCc3ccccc3)CC2)c(=O)c2ccccc21 (configuration not stated),x,u,18µM*,x,x,x
CCOc1ccc(NC(=O)c2ccccc2C(=O)c2ccccc2)cc1OCC,0%,u,u,-2,6%,-9%
COCCNC(=O)C1(C)CCN(C(=O)c2oc3ccccc3c2C)C1 (configuration not stated),x,0%,-17%,2,x,x
